Among the data in PubChem BioAssay AID651899 (Broad Institute, 2012) are outcome values, retold here.

Potency and affinity values are given separately. Calls of active or inactive are those of the source. Entries that show only a call come without a potency. The rule behind the calls is not given here.

A short description of the assay: HEK293 cell viability loss – plate reader, cherry-pick, cytotoxicity control, dose response (AID 651899).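 Note: cells exposed to compound for 48 hours.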 The following applies: series mostly up to 26 µM.
Turning to `COCCNC(=O)C[C@H]1CC[C@@H]2[C@@H](COc3ccc(NC(=O)Nc4cccc(F)c4)cc3C(=O)N2C)O1`, the call was inactive. For the molecule `COC(=O)c1c(C(=O)OC)c(-c2cccc(F)c2)n2c1CS(=O)C2` (stereo unspecified), the molecule was called inactive. For `COc1ccc(C2c3c(oc4ccc(Cl)cc4c3=O)C(=O)N2CCN2CCOCC2)cc1` (stereo unspecified), the molecule was classed as inactive.

In the case of `O=C(C1CCOCC1)N1CC[C@@H]2[C@H]1c1cc(Br)ccc1N[C@@H]2CO`, the molecule was called inactive.

Regarding `O=C(Nc1ccc(F)c(F)c1)C1CCN(S(=O)(=O)c2cccs2)CC1`, the molecule was called inactive. For `CCOC(=O)C1(CCc2ccccc2)CCN(C(=O)CN2CCOC2=O)CC1` the value was “inactive”. As for `CCCC(=O)Nc1cccc(NC(=O)c2ccc(C)c([N+](=O)[O-])c2)c1`, the entry is “inactive”; as for `COc1cc(C(=O)Nc2cccnc2)cc(OC)c1OC`, “inactive”; as for `CCOC(=O)c1ccc2c(c1)nc(SCc1cn3ccsc3n1)n2CC`, “inactive”.

`CN1CCN(c2ncnc3c2[nH]c2ccc(F)cc23)CC1`: the molecule was classed as inactive.

For the molecule `CCOC(=O)CNC(=O)c1sc2ncnc(N3CCc4ccccc4C3)c2c1C`, the call was inactive. For `O=C(Cc1ccccc1)N1CC[C@@H]2[C@H]1c1cc(Br)ccc1N[C@@H]2CO` the value was “inactive”; for `O=C(Nc1ccc(N2CCOCC2)c(Cl)c1)c1cccnc1`, “inactive”. For `CCCOC(=O)c1cccc(NC(=O)c2cccnc2)c1` the value was “inactive”; for `CS(=O)(=O)N1[C@H](C(=O)NCc2ccncc2)[C@@H](CO)[C@@H]2Cn3c(ccc(C4=CCCCC4)c3=O)[C@@H]21`, “inactive”. Turning to `Clc1ccc(CSc2nnc(-c3cccnc3)o2)cc1`, the molecule was called inactive. With `Cc1nc2nc(SCC(=O)N3CCOCC3)nn2c(C)c1Cc1ccccc1`, the molecule was called inactive. For `COC(=O)C1C(=O)C=C(Nc2ccc(F)cc2)CC1c1ccc(OC)cc1` (stereo unspecified) the value was “inactive”. In the case of `O=C(c1ccc2c(c1)OCO2)N1CC[C@@H]2[C@H](CO)Nc3ccc(-c4ccc(F)cc4)cc3[C@@H]21`, the molecule was called inactive. As to `COc1ccc(Nc2c(-c3ccc(OC)cc3)nc3cnccn23)cc1`, the molecule was classed as inactive.

Consider `CCOC(=O)c1ccc(N2C(=O)c3n[nH]c(C)c3C2c2ccc(OC)c(OC)c2)cc1` (stereo unspecified), for which the molecule was called inactive.

For the molecule `O=C(Nc1cccc(F)c1)C1CCCN(c2cnccn2)C1` (stereo unspecified), the result was inactive. In the case of `CNC(=O)C[C@H]1CC[C@@H]2[C@H](COC[C@@H](O)CN2C(=O)Nc2ccc3c(c2)OCO3)O1`, the molecule was called inactive. Turning to `O=C(C1CCOCC1)N1CC[C@@H]2[C@H](CO)Nc3ccc(Br)cc3[C@@H]21`, the result was inactive. Consider `C=CCn1c(SCc2c(C(=O)OC)sc(N)c2C(=O)OC)nnc1-c1ccc(Br)cc1`, for which the molecule was classed as inactive. On to `CC(Oc1cc2oc(=O)c3c(c2cc1Cl)CCC3)C(=O)NCc1cccnc1` (stereo unspecified), for which the outcome was inactive. For `CN1c2ccc(-c3cccc(F)c3)cc2[C@H]2[C@H](CCN2C(=O)C2CCOCC2)[C@H]1CO`, the call was inactive.

On to `Nc1cc(C(=O)O)ccc1Nc1ccccc1`, for which the molecule was called inactive. For `COc1cc(-c2nc3ccccc3nc2-c2ccc(O)c(OC)c2)ccc1O` the value was “inactive”; for `Cn1ncc2cc3c(Nc4ccc(Cl)cc4)cccc3nc21`, “inactive”. For `CCOC(=O)c1c(N)sc(C(N)=O)c1C` the value was “inactive”; for `O=C(Nc1ncc2c(n1)CC(c1ccco1)CC2=O)c1ccccc1` (stereo unspecified), “inactive”; for `Cc1ccc(Cc2c(C)nc3nc(SCC(=O)NCCN4CCOCC4)nn3c2C)cc1`, “inactive”. As for `Cc1nn(CCC(=O)O)c2nc(-c3cccnc3)cc(C(F)(F)F)c12`, the entry is “inactive”. Turning to `O=C(CSc1nc2c(c(=O)n1-c1ccccc1)SCC2)N1CCOCC1`, the result was inactive. `COc1ccc(Cn2ccc(=O)c(Cc3c(Cl)cccc3Cl)c2C)cc1`: the call was inactive.
